Test system: Falciformispora senegalensis CBS197.79
Assay: growth relative to untreated control; higher = less inhibition, active = 20 or less
How it was run: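 Compound at 100 or 25 µM was applied for 7 days at 37 °C to hyphal fragments of M. mycetomatis MM55 or F. senegalensis CBS197.79 in 96-well plates. Fragments were suspended in colourless RPMI 1640 with L-glutamine and MOPS at 68–72% transmission at 660 nm, and viability was read with MTS (2 h, 490 nm) or resazurin (600 nm). Growth is reported as blank-corrected metabolic activity relative to the blank-corrected untreated growth control.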

SMILES	growth (25 µM)	growth (100 µM)
CN1CCC(N2CCC(NC(=O)c3cc4c(F)cccc4s3)CC2)CC1	91.4% (inactive)	15.5% (active)
CC(C)Nc1cccnc1N1CCN(C(=O)c2cc3cc(NS(C)(=O)=O)ccc3[nH]2)CC1	101% (inactive)	96.5% (inactive)
CC(C)N1CCN(c2ccc(OC[C@H]3CO[C@](Cn4cncn4)(c4ccc(Cl)cc4Cl)O3)cc2)CC1	20.1% (inactive)	7.6% (active)
COc1cc2c3cc1Oc1c(OC)c(OC)cc4c1[C@@H](Cc1ccc(O)c(c1)Oc1ccc(cc1)C[C@@H]3N(C)CC2)N(C)CC4	99.1% (inactive)	12.6% (active)
Cc1cccnc1Nc1cn2cc(-c3ccnc(OC(C)C)n3)ccc2n1	101% (inactive)	91% (inactive)
N#Cc1ccc(-c2n[nH]c3ccc(-c4n[nH]c(CC(F)(F)F)n4)cc23)cc1	94% (inactive)	98.3% (inactive)
CNC(=O)c1cc(Oc2ccc(NC(=O)Nc3ccc(Cl)c(C(F)(F)F)c3)cc2)ccn1	103% (inactive)	94.4% (inactive)
COc1ccc(C(=O)N2CCC3(CC2)C(=O)N(CC(=O)NCC2CCCCC2)CN3c2ccccc2)c(OC)c1	91.9% (inactive)	85.8% (inactive)
CN(C)CCn1cnc2sc3c(c2c1=O)CCC(NCc1cccc(Cl)c1)C3 (configuration not stated)	94.3% (inactive)	21% (inactive)
NC(=O)C(c1ccccc1)(c1ccccc1)[C@@H]1CCN(CCc2ccc3c(c2)CCO3)C1	95.3% (inactive)	97.9% (inactive)
Cc1cnc2nc(NC3COc4ccc(F)cc43)nc(NC3CCC4(CCCC4)CC3)c2c1 (configuration not stated)	85.8% (inactive)	95% (inactive)
